High-throughput results from PubChem BioAssay.
NTMT1 inhibitor: Primary qHTS for Inhibitors of N-terminal methyltransferase 1 (NTMT1): MTaseGlo Assay | NTMT1 MTase-Glo SAH luminescence, purified enzyme | Potency, µM (doses to about 114 µM), without a hit: top-dose activity change, negative = inhibition, hits mostly inhibitors | 2.5% of 59,000 active | AID 1645870, 2021;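 note: potency is the fitted concentration of half-maximal effect; plate controls were DMSO vehicle for no effect and no enzyme for full effect; nearly all actives have a fitted effect of over 65% in size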
HTT-AS act: Primary qHTS for Identification of Small Molecule Activators of Huntingtin-Antisense Promoter Activity. HEK293 HTT-AS promoter firefly luciferase reporter, 24 h; response scale: percent change from vehicle, -100% = no light. Potency, µM (highest dose often 57.5 µM), for inactives: at the highest dose activity change, positive = activation, most hits filed as activators. 0.24% of 48,000 active. AID 1508624, 2021; note: potency is the fitted concentration of half-maximal effect; nearly all actives have a fitted effect of over 55% in size
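Firefly luciferase signal from promoter-reporter HEK293 cells was scaled between vehicle (0%) and zero RLU (-100%). Compounds were tested at final concentrations of up to 57.5 uM over 24 h at 37 degrees C. PTC124 at 50 uM final served as control inhibitor.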
FH mod: Identification of activators of human fumarate hydratase by quantitative high-throughput screening | Fumarate hydratase, mitochondrial (Homo sapiens), P07954 | FH coupled MDH/diaphorase resazurin fluorescence, 15 min | Potency, µM (top dose mostly 79.9 µM), inactives show top-dose activity change, negative = inhibition, actives largely listed as inhibitors | 0.22% of 54,000 active | AID 1347055, 2019; note: potency is the fitted concentration of half-maximal effect; % is set by controls: 0 for no effect and ±100 for the full control effect; the screen sought activators but most active calls are inhibition curves; nearly all actives have a fitted effect of over 45% in size
HTT prom inh: Primary qHTS for Identification of Small Molecule Inhibitors of Huntingtin Promoter Activity; HEK293 HTT promoter firefly luciferase reporter, 24 h; Potency, µM (doses to about 57.5 µM), inactives show top-dose activity change, negative = inhibition, hits mostly inhibitors; 0.93% of 48,000 active; note: potency is the fitted concentration of half-maximal effect; nearly all actives have a fitted effect of over 50% in size
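HEK293 cells carrying firefly luciferase reporters were seeded at 2,500 per well in Opti-MEM and cultured for 24 h. They were then treated with compounds at up to 57.5 uM final for 24 h at 37 degrees C before Dual-Glo luminescence readout.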
Sfp qHTS opt: qHTS Assay for Inhibitos of Bacillus subtilis Sfp phosphopantetheinyl transferase (PPTase): Chemistry Optimization Followup | purified Sfp PPTase enzyme activity, qHTS | shares compounds with NTMT1 inhibitor | Potency, µM (doses to about 114 µM), for the others: at the top dose activity change, negative = inhibition, most hits filed as inhibitors | 78% of 230 active
Bsub HM489 growth: qHTS for Inhibitos of Bacillus subtilis Sfp phosphopantetheinyl transferase (PPTase): Chemistry Optimization Followup in B. Subtilis HM489; 50% of 220 active; shares compounds with NTMT1 inhibitor; Potency, µM (series often up to 114 µM), for the others: at the top dose activity change, negative = inhibition, hits mostly inhibitors; AID 540353, 2011; B. subtilis HM489 (acpS-) growth, BacTiter-Glo, 5 h
Sfp PPTase gel: Gel-Based Assay for Inhibitos of Bacillus subtilis Sfp phosphopantetheinyl transferase (PPTase): Chemistry Optimization Followup. shares compounds with NTMT1 inhibitor. purified Sfp PPTase, gel-based product detection. Potency, µM (top dose mostly 250 µM), for inactives: top-dose activity change, negative = inhibition, most hits filed as inhibitors. 54% of 220 active
Sfp inh SAR2: qHTS Assay for Inhibitors of Bacillus subtilis Sfp phosphopantetheinyl transferase (PPTase): SAR Round 2 | shares compounds with NTMT1 inhibitor | purified Sfp enzyme, PPTase activity, qHTS | Potency, µM (top dose mostly 57.1 µM), inactives show top-dose activity change, negative = inhibition, usual class: inhibitors | 87% of 230 active | AID 602370, 2012
USP2a K63: Confirmation Assay for Inhibitors of Ubiquitin-specific Protease USP2a Using CHOP2 as the Reporter: K633; shares compounds with NTMT1 inhibitor; USP2 cleavage of DiUb K63-3IQF, fluorescence kinetic; Potency, µM (highest dose often 57.5 µM), for inactives: at the top dose activity change, negative = inhibition, actives largely listed as inhibitors; 80% of 30 active; AID 652172, 2013
Casp6 inh: qHTS for Inhibitors of Ubiquitin-specific Protease USP2a Using CHOP2 as the Reporter: Caspase 6 Assay; Caspase 6 enzyme, Caspase-Glo 6 luminescence; shares compounds with NTMT1 inhibitor; 30 tested, under 10 active; activity change, negative = inhibition, % at 46.1 µM
Target sequence (P55212 whole entry, looked up): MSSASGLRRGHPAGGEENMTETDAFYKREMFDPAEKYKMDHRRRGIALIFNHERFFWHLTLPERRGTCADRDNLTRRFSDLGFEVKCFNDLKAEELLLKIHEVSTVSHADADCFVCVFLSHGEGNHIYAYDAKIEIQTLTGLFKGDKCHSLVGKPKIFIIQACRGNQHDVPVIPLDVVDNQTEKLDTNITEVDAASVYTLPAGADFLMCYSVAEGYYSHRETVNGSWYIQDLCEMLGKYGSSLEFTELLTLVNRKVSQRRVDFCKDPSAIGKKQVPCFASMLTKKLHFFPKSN
HSD17B4 counter: Extended Characterization of HPGD Inhibitors: Counterscreen Against HSD17b4; shares compounds with NTMT1 inhibitor; Potency, µM (top dose mostly 57.1 µM), for inactives: at the top dose activity change, negative = inhibition, actives largely listed as inhibitors; 10% of 230 active; purified HSD17B4, estradiol/NAD+, NADH fluorescence
ALDH1A1 counter: Extended Characterization of HPGD Inhibitors: Counterscreen Against ALDH1A1. shares compounds with NTMT1 inhibitor. recombinant ALDH1A1, NADH fluorescence, propionaldehyde/NAD+. Potency, µM (top dose mostly 57.1 µM), without a hit: at the highest dose activity change, negative = inhibition, hits mostly inhibitors. 93% of 230 active. AID 743195, 2013
NNMT inh: Counterscreen qHTS for Inhibitors of N-terminal methyltransferase 1 (NTMT1): NNMT MTaseGlo assay; shares compounds with NTMT1 inhibitor; NNMT MTase-Glo luminescence, SAH detection; Potency, µM (top dose mostly 57.1 µM), for inactives: at the top dose activity, negative = inhibition, most hits filed as inhibitors; 10% of 120 active
Target sequence (P40261 whole entry, looked up): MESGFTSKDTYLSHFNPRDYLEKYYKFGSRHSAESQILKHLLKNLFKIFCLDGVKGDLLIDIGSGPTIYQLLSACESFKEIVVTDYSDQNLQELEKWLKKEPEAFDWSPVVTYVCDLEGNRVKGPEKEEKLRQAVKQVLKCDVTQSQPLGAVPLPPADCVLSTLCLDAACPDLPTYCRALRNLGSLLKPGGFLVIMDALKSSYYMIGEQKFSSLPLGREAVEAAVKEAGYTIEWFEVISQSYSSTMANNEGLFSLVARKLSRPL
The depositor's hits bear a star; ? = inconclusive; / = no result shown; ! = repeats disagree; [ ] = dose if it differs, or a comment. The list is not random: actives were taken first. Their share in the collection is about 2.6%. Calls come from the whole dose curve; as a rule, active = well fitted curve in the direction sought with a large enough effect; inconclusive = small, poorly fitted or top-dose-only effect, or another doubt; inactive = no such curve, though single readings can be large; an effect the other way counts as inactive or inconclusive.

SMILES	NTMT1 inhibitor	HTT-AS act	FH mod	HTT prom inh	NNMT inh	others
CCc1ccc(NC(=O)CSc2nc(-c3ccccc3)c(C#N)c(=O)[nH]2)cc1	-1.3%	-3.3%	-27.6%	-5.6%	/
COc1cc(OC)cc(-c2cc3nc(C)c(CCC(=O)NCCc4cccc(C)c4)c(C)n3n2)c1	8.9%	-70.8%	-25.0%	?	/
Clc1ccccc1-c1nc(-c2ccncc2)no1	?	?	-21.7%[53.3 µM]	30.1%	/
Fc1cc(-c2cccc3ncc(-c4cnn(C5CCNCC5)c4)nc23)cc(F)c1CN1CCOCC1	17.8µM*!	-12.3%	2.5%	-9.9%	-19.4%
CCNC(=O)[C@H]1O[C@H](n2cnc3c(NCC(c4ccccc4)c4ccccc4)nc(C(=O)NCCNC(=O)NC4CCN(c5ccccn5)CC4)nc32)[C@H](O)[C@@H]1O	7.2%[57.5 µM]	/	-5.5%	/	/
Cc1cc(C)nc(NC(=S)N2CCN(c3nncs3)CC2)c1	-25.0%[57.5 µM]	/	/	/	/	Sfp qHTS opt=13.2µM*;Bsub HM489 growth=?;Sfp PPTase gel=31.6µM*;Sfp inh SAR2=2.29µM*;HSD17B4 counter=0.5%;ALDH1A1 counter=21.5µM*
Cc1ccc(S(=O)(=O)Nc2ccccc2C(=O)Nc2nccs2)cc1	25.1%	/	/	/	/	USP2a K63=?;Casp6 inh=16.7
Cc1ccc(S(=O)(=O)Nc2cnccc2C(=O)Nc2ccncc2)cc1	?	/	/	/	/	USP2a K63=-11.6%;Casp6 inh=-20.5
CCOc1ccc(Nc2nc(-c3c(C)nc4ccccn34)cs2)cc1	-9.4%	-37.2%	-8.4%	-26.6%	?
Cc1cc(-c2nnc3n2CCCCC3)c(C)n1-c1ccc(Cl)c(Cl)c1	19.4%	/	/	/	/	HSD17B4 counter=10.5%;ALDH1A1 counter=0.607µM*
COc1cc(O)c(C(CC(=O)N2CCC(Cc3ccccc3)CC2)c2ccc(C)cc2)c(OC)c1 (configuration not stated)	8.8%[228 µM]	/	/	/	/
O=C(Nc1cccc([N+](=O)[O-])c1)c1cccc(S(=O)(=O)N2CCCCCC2)c1	11.3%[57.5 µM]	/	-1.7%	/	/
c1ccc(-c2oc3ncnc(NC[C@@H]4CCCO4)c3c2-c2ccccc2)cc1	10µM*	-40.0%	-0.2%	?	?
CCOc1ccc(S(=O)(=O)NCCc2csc3nc(-c4ccc(OC)c(OC)c4)nn23)cc1	-4.3%	-3.3%	-11.5%	16.5%	/
CC(C)(C)c1ccc(C(=O)Nc2ccc(-c3nc4ccccc4[nH]3)cc2)cc1	4.8%	/	/	/	/
C/C=C/C1=CC2=C(CO1)C(=O)[C@](C)(O)[C@H](OC(=O)c1c(O)cc(OC)c(O)c1C)C2	8.7%[29.8 µM]	/	-1.4%[53.3 µM]	/	/
CN(C)c1nc(NC2CCC(NCCc3ccc(Br)cc3OC(F)(F)F)CC2)nc2ccccc12 (configuration not stated)	35.5µM*	/	-9.1%	/	22.4µM*
C#Cc1cccc(Nc2ncnc3cc(OC)c(OCCCCCCC(=O)NO)cc23)c1	12.6µM*	?	10.8%	55.3%[116 µM]	?
Cc1ccc(S(=O)(=O)Nc2cc(Cl)ccc2C(=O)Nc2nc(-c3ccccc3)cs2)cc1	27.1µM*!	-16.0%	-11.2%[53.3 µM]	?	/	USP2a K63=1.72µM*;Casp6 inh=-11.6
COCCNc1cc2c(cc1[S+](=O)([O-])Nc1ccc(C)c(C)c1)CCC(=O)N2	-1.8%	/	/	/	/
O=C(Cc1c(F)cccc1F)Nc1cc(OCc2ccc(Cl)cc2)ccn1	1.1%[57.5 µM]	/	-20.5%	/	?
Cc1cc(-c2nnc3n2CCCCC3)c(C)n1-c1cccc(C#N)c1	17.6%	/	/	/	/	HSD17B4 counter=-0.5%;ALDH1A1 counter=?
CCOc1ccc(Cc2nc(-c3c(C)nc4ccccn34)cs2)cc1	?	/	-26.5%	/	?
COc1cc2ncnc(Nc3ccc(F)c(Cl)c3)c2cc1NC(=O)/C=C/CN1CCCCC1	8.91µM*	/	0.2%	/	?
Cc1ccc(S(=O)(=O)Nc2ccccc2C(=O)Nc2nc(-c3ccc(Cl)cc3)cs2)cc1	-5.3%	/	/	/	/	USP2a K63=4.3%;Casp6 inh=-7.3
c1nc(NCC2CCCO2)c2ccc(-c3ccc4c(c3)OCO4)cc2n1 (configuration not stated)	-18.9%[57.5 µM]	/	/	/	/
Cc1ccc(OCCn2c(CCNC(=O)c3ccc(C(F)(F)F)cc3)nc3ccccc32)cc1	-7.8%	/	/	/	/
Cc1cc(C)nc(NC(=S)N2CCN(c3nccs3)CC2)c1	?	/	/	/	/	Sfp qHTS opt=?;Bsub HM489 growth=-27.0%;Sfp PPTase gel=20µM*!;Sfp inh SAR2=4.08µM*!;HSD17B4 counter=-15.1%;ALDH1A1 counter=10.8µM*
